Out of some 5,500 compounds screened, about 2,000 (36%) were called active. Another 18% or so got no clear call; they are omitted. Rule as the data show it: active = normalized growth mostly below about 0.91 (no sharp cut-off); inconclusive = no clear call, values can overlap the other calls; inactive = mostly above about 0.92. This is one part of the list.
Assay: chemical genetic growth profiling, strain panel (AID 1159580);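 also: tested at 20 µM; growth read once vehicle control cultures reached saturation at 30 °C; 1 = growth at the plate median or of vehicle wells; lower values mean less growth of the strain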
Settings: growth OD

Measured: normalized growth

CC(C)(C)NC[C@@H](O)COc1nsnc1N1CCOCC1
inactive: S. cerevisiae deletion strains, locus YJR075W, strain HOC1, hits give low values 0.995 | S. cerevisiae deletion strains, locus YKL009W, strain mrt4, hits give low values 1.03 | S. cerevisiae deletion strains, locus YKL068W, hits give low values 0.989 | S. cerevisiae deletion strains, locus YKL085W, strain MDH1 (second series), hits give low values 0.983 | S. cerevisiae deletion strains, locus YKL085W, strain MDH1, hits give low values 0.983 | S. cerevisiae deletion strains, locus YKL160W, strain elf1, hits give low values 1.01 | S. cerevisiae deletion strains, locus YKR001C, strain vps1, hits give low values 0.952 | S. cerevisiae deletion strains, locus YKR026C, strain gcn3, hits give low values 1.02 | S. cerevisiae deletion strains, locus YKR091W, strain srl3, hits give low values 1.01 | S. cerevisiae deletion strains, locus YLL001W, strain dnm1, hits give low values 1 | S. cerevisiae deletion strains, locus YLL026W, hits give low values 1.01 | S. cerevisiae deletion strains, locus YLL041C, strain sdh2, hits give low values 1.03 | S. cerevisiae deletion strains, locus YLR027C, strain aat2, hits give low values 1.01 | S. cerevisiae deletion strains, locus YLR039C, strain RIC1, hits give low values 1.01 | S. cerevisiae deletion strains, locus YLR058C, strain SHM2, hits give low values 1 | S. cerevisiae deletion strains, locus YLR102C, strain apc9, hits give low values 0.976 | S. cerevisiae deletion strains, locus YLR113W, strain HOG1, hits give low values 0.975 | S. cerevisiae deletion strains, locus YLR221C, strain rsa3, hits give low values 0.995 | S. cerevisiae deletion strains, locus YLR258W, strain gsy2, hits give low values 1.01 | S. cerevisiae deletion strains, locus YLR262C, strain YPT6 (second series), hits give low values 1.03 | S. cerevisiae deletion strains, locus YLR262C, strain YPT6, hits give low values 1.02 | S. cerevisiae deletion strains, locus YLR268W, strain sec22, hits give low values 0.961 | S. cerevisiae deletion strains, locus YLR320W, strain mms22, hits give low values 0.997 | S. cerevisiae deletion strains, locus YLR330W, strain CHS5, hits give low values 0.989 | S. cerevisiae deletion strains, locus YLR342W, strain FKS1 (second series), hits give low values 0.992 | S. cerevisiae deletion strains, locus YLR342W, strain FKS1, hits give low values 1 | S. cerevisiae deletion strains, locus YLR357W, strain rsc2, hits give low values 0.998 | S. cerevisiae deletion strains, locus YLR370C, strain arc18, hits give low values 1.02 | S. cerevisiae deletion strains, locus YLR371W, strain rom2, hits give low values 0.977 | S. cerevisiae deletion strains, locus YLR384C, strain iki3, hits give low values 1.01 | S. cerevisiae deletion strains, locus YLR418C, strain cdc73, hits give low values 1.03 | S. cerevisiae deletion strains, locus YML016C, strain PPZ1, hits give low values 0.988 | S. cerevisiae deletion strains, locus YML032C, strain rad52, hits give low values 1.01 | S. cerevisiae deletion strains, locus YML120C, strain ndi1, hits give low values 1.02 | S. cerevisiae deletion strains, locus YML124C, strain tub3, hits give low values 0.988 | S. cerevisiae deletion strains, locus YMR058W, strain fet3, hits give low values 1 | S. cerevisiae deletion strains, locus YMR078C, strain ctf18, hits give low values 0.972 | S. cerevisiae deletion strains, locus YMR125W, strain sto1, hits give low values 1.02 | S. cerevisiae deletion strains, locus YMR129W, hits give low values 1.02 | S. cerevisiae deletion strains, locus YMR205C, strain PFK2, hits give low values 1.02 | S. cerevisiae deletion strains, locus YMR223W, strain ubp8, hits give low values 1.02 | S. cerevisiae deletion strains, locus YMR231W, strain pep5, hits give low values 1.01 | S. cerevisiae deletion strains, locus YMR263W, strain SAP30, hits give low values 0.997 | S. cerevisiae deletion strains, locus YMR307W, strain GAS1, hits give low values 0.921 | S. cerevisiae deletion strains, locus YNL067W, strain RPL9B, hits give low values 0.999 | S. cerevisiae deletion strains, locus YNL071W, strain lat1, hits give low values 1.01 | S. cerevisiae deletion strains, locus YNL153C, strain GIM3, hits give low values 0.988 | S. cerevisiae deletion strains, locus YNL183C, strain NPR1, hits give low values 0.934 | S. cerevisiae deletion strains, locus YNL209W, strain ssb2, hits give low values 1.02 | S. cerevisiae deletion strains, locus YNL233W, strain BNI4, hits give low values 0.973 | S. cerevisiae deletion strains, locus YNL248C, strain rpa49, hits give low values 1.02 | S. cerevisiae deletion strains, locus YNL250W, strain rad50, hits give low values 0.969 | S. cerevisiae deletion strains, locus YNL271C, strain bni1, hits give low values 0.985 | S. cerevisiae deletion strains, locus YNL298W, strain CLA4, hits give low values 0.993 | S. cerevisiae deletion strains, locus YNL307C, strain MCK1, hits give low values 0.974 | S. cerevisiae deletion strains, locus YNL322C, strain KRE1 (second series), hits give low values 1 | S. cerevisiae deletion strains, locus YNL322C, strain KRE1, hits give low values 0.993 | S. cerevisiae deletion strains, locus YNR049C, strain mso1, hits give low values 1.01 | S. cerevisiae deletion strains, locus YNR052C, strain pop2, hits give low values 0.994 | S. cerevisiae deletion strains, locus YOL006C, strain TOP1, hits give low values 0.993 | S. cerevisiae deletion strains, locus YOL012C, strain htz1 0.711 | S. cerevisiae deletion strains, locus YOL147C, strain pex11, hits give low values 0.993 | S. cerevisiae deletion strains, locus YOR001W, strain rrp6, hits give low values 1.02 | S. cerevisiae deletion strains, locus YOR061W, strain CKA2, hits give low values 1 | S. cerevisiae deletion strains, locus YOR069W, strain VPS5, hits give low values 0.99 | S. cerevisiae deletion strains, locus YOR070C, strain gyp1, hits give low values 1.01 | S. cerevisiae deletion strains, locus YOR080W, strain dia2, hits give low values 1.02 | S. cerevisiae deletion strains, locus YOR083W, strain WHI5, hits give low values 0.981 | S. cerevisiae deletion strains, locus YOR106W, strain vam3, hits give low values 1.03 | S. cerevisiae deletion strains, locus YOR136W, strain idh2, hits give low values 0.988 | S. cerevisiae deletion strains, locus YOR144C, strain elg1, hits give low values 0.982 | S. cerevisiae deletion strains, locus YOR184W, strain ser1, hits give low values 0.989 | S. cerevisiae deletion strains, locus YOR231W, strain MKK1, hits give low values 0.988 | S. cerevisiae deletion strains, locus YOR265W, strain rbl2, hits give low values 1.02 | S. cerevisiae deletion strains, locus YOR270C, strain vph1, hits give low values 1.04 | S. cerevisiae deletion strains, locus YOR290C, strain snf2, hits give low values 1.01 | S. cerevisiae deletion strains, locus YOR316C, strain cot1, hits give low values 0.978 | S. cerevisiae deletion strains, locus YPL051W, strain arl3, hits give low values 1.01 | S. cerevisiae deletion strains, locus YPL078C, strain atp4, hits give low values 1.01 | S. cerevisiae deletion strains, locus YPL106C, strain sse1, hits give low values 0.994 | S. cerevisiae deletion strains, locus YPL240C, strain hsp82, hits give low values 1.02 | S. cerevisiae deletion strains, locus YPL241C, strain CIN2, hits give low values 0.992 | S. cerevisiae deletion strains, locus YPL256C, strain CLN2, hits give low values 0.984 | S. cerevisiae deletion strains, locus YPR119W, strain clb2, hits give low values 0.983 | S. cerevisiae deletion strains, locus YPR141C, strain kar3, hits give low values 0.973 | S. cerevisiae deletion strains, locus YPR163C, strain tif3, hits give low values 0.982 | S. cerevisiae deletion strains, locus YPR167C, strain met16, hits give low values 0.989 | S. cerevisiae deletion strains, strain wtn01, hits give low values 0.943 | S. cerevisiae strains, strain wild type, hits give low values 0.994

From PubChem BioAssay AID1159580 (chemical genetic matrix, 2015)
